Consider 35 compounds from PubChem BioAssay.

Values without a mark were called inactive. Active and inactive are the calls of the source. Cut-off read from the data, not from the text of the source, unless noted: active = inhibition above about 42%; inactive = the rest.

In the first assay the target is Nuclear receptor subfamily 5 group A member 2 (Homo sapiens) (UniProt O00482). The assay can be described thus: NR5A2 activity suppression in reporter cells – cell-based, luminescence, confirmation (AID 651613).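 Note: HEK293T cells co-transfected with LRH-1 and StAR promoter luciferase reporter; 0% = vehicle wells and 100% = parental cells lacking receptor.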 As to conditions: cell-based LRH-1 luciferase reporter, inverse agonism; at 3.6 µM; stronger effect = higher value.
Nuclear receptor subfamily 5 group A member 2 (Homo sapiens), sequence (O00482 whole entry, looked up): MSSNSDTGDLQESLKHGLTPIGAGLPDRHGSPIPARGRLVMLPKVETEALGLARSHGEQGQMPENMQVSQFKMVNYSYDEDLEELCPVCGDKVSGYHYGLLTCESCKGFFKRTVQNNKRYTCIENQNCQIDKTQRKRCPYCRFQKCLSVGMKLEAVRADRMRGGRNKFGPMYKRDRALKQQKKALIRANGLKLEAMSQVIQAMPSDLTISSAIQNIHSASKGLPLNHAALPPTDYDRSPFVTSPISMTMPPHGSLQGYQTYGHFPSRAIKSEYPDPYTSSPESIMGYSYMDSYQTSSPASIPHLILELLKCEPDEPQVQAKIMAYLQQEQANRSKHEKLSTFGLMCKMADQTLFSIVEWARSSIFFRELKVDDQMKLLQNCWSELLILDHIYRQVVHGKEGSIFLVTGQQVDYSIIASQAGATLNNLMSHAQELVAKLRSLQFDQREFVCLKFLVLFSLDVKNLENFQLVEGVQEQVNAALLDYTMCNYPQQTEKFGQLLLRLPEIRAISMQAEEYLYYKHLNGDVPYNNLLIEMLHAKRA
As to `On1ccccc1=S`, the inhibition is 83.1% (active).
The same measure, in the same setting: the result for `COc1ccc(CCNC(=O)CSc2nnc(CNc3ccc(Cl)cc3)o2)cc1OC` reads 48.7% (active).
Still for that read-out and setting: the result for `Cc1cc(NCCCCCCCNc2cc(C)nc3cc([N+](=O)[O-])ccc23)c2ccc([N+](=O)[O-])cc2n1` reads 26.2%; that for `CC(Cl)C(=O)Nc1ncc(C(F)(F)F)cc1Cl` (stereo not given), 58.9% (active); that for `CCN1CCN(c2ccc(S(=O)(=O)N3CCCCC3)cc2NC(=O)/C=C/c2ccc([N+](=O)[O-])cc2)CC1`, 61.8% (active).
In the case of `CC1CCCC(C)N1C(=O)COC(=O)Cc1ccc(F)cc1` (stereo not given), the inhibition is 47.2% (active).
The same measure, in the same setting: the result for `Cc1c(Cl)cccc1NC(=O)CSc1sc2c(O)cc(=O)[nH]c2c1C#N` reads 25.5%; that for `Cc1cccc(-c2cc(NCCc3cccnc3)n3nccc3n2)c1`, 51.1% (active); that for `CC(=O)N1CCN(c2ccccc2NC(=O)c2cc3ccccc3o2)CC1`, 43.5% (active).
The same measure, in the same setting: for `Cc1ccc(-c2csc(NC(=O)c3ccc([N+](=O)[O-])o3)n2)cc1` the value was 57.5% (active); for `CC(=O)N1c2ccc(S(=O)(=O)N3CCC(C(=O)Nc4cccc(C)n4)CC3)cc2CC1C` (stereo not given), 57.1% (active).
On to `CCn1cc(Br)c(C(=O)Nc2ccccc2C(=O)OC)n1`, for which the inhibition was 47.4% (active).
Still for that read-out and setting: for `O=C(C(=Cc1ccccc1)CN1CCCCC1)c1ccccc1` the value was 66.8% (active); for `CCOc1ccc(OCCC(=O)OCC(=O)Nc2ccc3c(c2)OCCO3)cc1`, 41.5% (active); for `O=C(CN1C(=O)NC2(CCCC2)C1=O)NCCc1ccc(F)cc1`, 44.2% (active).
The same measure, in the same setting: for `COc1ccc(/C=C/C(=O)c2cc(F)ccc2OC(=O)c2ccccc2C)cc1OC` the value was 41.1%; for `Cc1c(NC(=O)C(C)OC(=O)c2ccc([N+](=O)[O-])s2)c(=O)n(-c2ccccc2)n1C` (stereo not given), 23.3%; for `O=C(c1ccccc1Br)N1CCN(c2ccc([N+](=O)[O-])c(N3CCOCC3)c2)CC1`, 42% (active).
Same read-out and setting: for `COc1ccc(NC(=O)CSc2n[nH]c(-c3ccccn3)n2)cc1` the value was 32.4%; for `CCCCNC(=O)CSc1nc2ccc(NC(=O)CSc3nnc(COc4ccccc4C)n3C)cc2s1`, 61.2% (active).
Consider `COc1cc2oc(-c3ccc(O)cc3)cc(=O)c2c(O)c1OC`, for which the inhibition was 35.9%.
As for `O=C(Nc1ccc(N2CCN(Cc3ccccc3F)CC2)cc1)c1ccc([N+](=O)[O-])o1`, the inhibition is 70.6% (active).
Consider `CCn1c2ccccc2c2cc(/C=N/n3c(-c4cc(C)[nH]n4)n[nH]c3=S)ccc21`, for which the inhibition is 4.98%.
Same read-out and setting: the result for `Nc1nc2ccccc2n1/N=C/c1ccc([N+](=O)[O-])s1` reads 61.2% (active).
Same read-out and setting: for `CC1(C)Cc2ccccc2-c2nnnn21` the value was 14.1%; for `CN1CCN(c2nc(-c3ccccc3O)nc3ccccc23)CC1`, 42% (active).
Same read-out and setting: for `COc1cc(C(=O)NC2CCN(C)CC2)ccc1Nc1ncc2c(n1)N(CCc1ccccc1)CCC(=O)N2C` the value was 54.8% (active); for `Cc1cc2oc(C(=O)NCc3ccncc3)c(C)c2cc1C`, 36.2%; for `O=C(CCl)Nc1ccc2c(c1)OCO2`, 60.3% (active).
Consider `O=C(NCc1cccnc1)c1cccc2c1C(=O)N(C1CCCCC1)C2`, for which the inhibition was 48.5% (active).
The same measure, in the same setting: for `COC(=O)CC1(C(=O)OC)Oc2ccc(Br)cc2C(=O)N1c1cc(Cl)c(Cl)cc1Cl` (stereo not given) the value was 58.5% (active).
Same read-out and setting: the result for `O=C(Nc1cccc2ccccc12)c1ccc([N+](=O)[O-])o1` reads 68.5% (active).
For `Cc1ccc2c(c1)N(C)/C(=C/c1cccc[n+]1C)S2`, the inhibition was 61.8% (active).
For the compound `O=C(NCC1CCCO1)c1ccc(NC(=O)c2cccc([N+](=O)[O-])c2)cc1` (stereo not given), the inhibition was 56.2% (active).
For `CC(C(=O)N1CCCc2c1c(=O)oc1ccc(O)cc21)N1CCc2ccccc2C1` (stereo not given), the inhibition was 48.5% (active).

In the next assay the target is Steroidogenic factor 1 (Homo sapiens) (UniProt Q13285). Kind of assay: inverse agonism at SF1 nuclear receptor – cell-based, luminescence, high throughput, counter-screen for LRH-1 inverse agonist project (AID 651614; in the data active = inhibition above about 44%;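 note: cells cotransfected with StAR promoter reporter and SF1 expression vector; 0% = vehicle on cells with receptor and 100% = vehicle on cells lacking receptor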). The following applies: cell-based SF1 luciferase reporter, at 3.6 µM, stronger effect = higher value.
Steroidogenic factor 1 (Homo sapiens), sequence (Q13285 whole entry, looked up): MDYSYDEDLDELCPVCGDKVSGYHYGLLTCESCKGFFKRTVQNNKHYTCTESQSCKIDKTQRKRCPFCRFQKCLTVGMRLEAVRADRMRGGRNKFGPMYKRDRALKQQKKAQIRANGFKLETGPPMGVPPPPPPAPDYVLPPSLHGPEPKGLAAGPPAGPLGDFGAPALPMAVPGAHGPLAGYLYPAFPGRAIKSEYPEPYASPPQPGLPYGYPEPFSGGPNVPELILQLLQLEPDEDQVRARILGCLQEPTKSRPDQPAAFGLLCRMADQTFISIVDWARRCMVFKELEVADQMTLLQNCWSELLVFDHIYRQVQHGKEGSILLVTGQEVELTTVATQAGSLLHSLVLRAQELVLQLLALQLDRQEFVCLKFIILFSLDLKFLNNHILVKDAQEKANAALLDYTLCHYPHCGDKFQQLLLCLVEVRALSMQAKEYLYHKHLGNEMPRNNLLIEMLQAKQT
For `On1ccccc1=S`, the inhibition is 82.3% (active).
On the same count and under the same terms, for `COc1ccc(CCNC(=O)CSc2nnc(CNc3ccc(Cl)cc3)o2)cc1OC` the value was 38.9%; for `Cc1cc(NCCCCCCCNc2cc(C)nc3cc([N+](=O)[O-])ccc23)c2ccc([N+](=O)[O-])cc2n1`, 40.3%.
Same read-out and setting: the result for `CC(Cl)C(=O)Nc1ncc(C(F)(F)F)cc1Cl` (stereo not given) reads 51.3% (active); that for `CCN1CCN(c2ccc(S(=O)(=O)N3CCCCC3)cc2NC(=O)/C=C/c2ccc([N+](=O)[O-])cc2)CC1`, 49.4% (active).
The same measure, in the same setting: the result for `CC1CCCC(C)N1C(=O)COC(=O)Cc1ccc(F)cc1` (stereo not given) reads 44.5% (active).
With `Cc1c(Cl)cccc1NC(=O)CSc1sc2c(O)cc(=O)[nH]c2c1C#N`, the inhibition is 29.2%.
The same measure, in the same setting: for `Cc1cccc(-c2cc(NCCc3cccnc3)n3nccc3n2)c1` the value was 41.3%; for `CC(=O)N1CCN(c2ccccc2NC(=O)c2cc3ccccc3o2)CC1`, 37.7%; for `Cc1ccc(-c2csc(NC(=O)c3ccc([N+](=O)[O-])o3)n2)cc1`, 54.4% (active).
The same measure, in the same setting: for `CC(=O)N1c2ccc(S(=O)(=O)N3CCC(C(=O)Nc4cccc(C)n4)CC3)cc2CC1C` (stereo not given) the value was 54.1% (active); for `CCn1cc(Br)c(C(=O)Nc2ccccc2C(=O)OC)n1`, 46.6% (active).
On the same count and under the same terms, the result for `O=C(C(=Cc1ccccc1)CN1CCCCC1)c1ccccc1` reads 75.1% (active); that for `CCOc1ccc(OCCC(=O)OCC(=O)Nc2ccc3c(c2)OCCO3)cc1`, 37.1%; that for `O=C(CN1C(=O)NC2(CCCC2)C1=O)NCCc1ccc(F)cc1`, 40.8%.
Take `COc1ccc(/C=C/C(=O)c2cc(F)ccc2OC(=O)c2ccccc2C)cc1OC`: the inhibition is 44.9% (active).
With `Cc1c(NC(=O)C(C)OC(=O)c2ccc([N+](=O)[O-])s2)c(=O)n(-c2ccccc2)n1C` (stereo not given), the inhibition is 19.4%.
Same read-out and setting: the result for `O=C(c1ccccc1Br)N1CCN(c2ccc([N+](=O)[O-])c(N3CCOCC3)c2)CC1` reads 38.9%.
The same measure, in the same setting: the result for `COc1ccc(NC(=O)CSc2n[nH]c(-c3ccccn3)n2)cc1` reads 20.2%.
Same read-out and setting: for `CCCCNC(=O)CSc1nc2ccc(NC(=O)CSc3nnc(COc4ccccc4C)n3C)cc2s1` the value was 61.3% (active).
`COc1cc2oc(-c3ccc(O)cc3)cc(=O)c2c(O)c1OC`: the inhibition was 32.8%.
On the same count and under the same terms, the result for `O=C(Nc1ccc(N2CCN(Cc3ccccc3F)CC2)cc1)c1ccc([N+](=O)[O-])o1` reads 73.9% (active); that for `CCn1c2ccccc2c2cc(/C=N/n3c(-c4cc(C)[nH]n4)n[nH]c3=S)ccc21`, 31.7%.
On the same count and under the same terms, for `Nc1nc2ccccc2n1/N=C/c1ccc([N+](=O)[O-])s1` the value was 65.1% (active); for `CC1(C)Cc2ccccc2-c2nnnn21`, 2.39%; for `CN1CCN(c2nc(-c3ccccc3O)nc3ccccc23)CC1`, 26.3%.
On the same count and under the same terms, for `COc1cc(C(=O)NC2CCN(C)CC2)ccc1Nc1ncc2c(n1)N(CCc1ccccc1)CCC(=O)N2C` the value was 47.4% (active); for `Cc1cc2oc(C(=O)NCc3ccncc3)c(C)c2cc1C`, 39.6%; for `O=C(CCl)Nc1ccc2c(c1)OCO2`, 62.4% (active).
In the case of `O=C(NCc1cccnc1)c1cccc2c1C(=O)N(C1CCCCC1)C2`, the inhibition is 51.5% (active).
For the compound `COC(=O)CC1(C(=O)OC)Oc2ccc(Br)cc2C(=O)N1c1cc(Cl)c(Cl)cc1Cl` (stereo not given), the inhibition was 48.2% (active).
The same measure, in the same setting: for `O=C(Nc1cccc2ccccc12)c1ccc([N+](=O)[O-])o1` the value was 70.8% (active).
Same read-out and setting: the result for `Cc1ccc2c(c1)N(C)/C(=C/c1cccc[n+]1C)S2` reads 64% (active).
Turning to `O=C(NCC1CCCO1)c1ccc(NC(=O)c2cccc([N+](=O)[O-])c2)cc1` (stereo not given), the inhibition was 54% (active).
Same read-out and setting: for `CC(C(=O)N1CCCc2c1c(=O)oc1ccc(O)cc21)N1CCc2ccccc2C1` (stereo not given) the value was 32.4%.
